Measured values published in PubChem BioAssay (Tox21).
Values joined by “and” are separate entries in the source; they are usually repeats but may differ in a detail not shown here. Identical values can stand only once. Inconclusive results are not listed. Where a call stands in place of a potency, no number is given. A number with no mark means an inactive call. Active and inactive are the calls of the source. Unless noted, the call rests on the fitted dose curve.

What was measured:
[1] = qHTS assay to identify small molecule agonists of the vitamin D receptor (VDR) signaling pathway - cell viability counter screen (AID 743224; active means well fitted curve in the direction sought with a large enough effect in the repeat runs; an effect the other way counts as inactive or inconclusive; further: nearly all actives have a fitted effect of over 50% in size; further: potency means the concentration at half of the fitted maximal effect); conditions: VDR-bla HEK293T viability, CellTiter-Glo luminescence, 16 h; series mostly up to 62.6 µM
In short: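 Cells: VDR-bla, 2,000/well, settled 4 h. Treatment: compounds in DMSO, 16 h, 37C/5% CO2. Readout: CellTiter-Glo luminescence after 30 min RT.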

[2] = qHTS assay to identify small molecule antagonists of the vitamin D receptor (VDR) signaling pathway - cell viability counter screen (AID 743225; active means well fitted curve in the direction sought with a large enough effect in the repeat runs; an effect the other way counts as inactive or inconclusive; further: nearly all actives have a fitted effect of over 50% in size; further: potency means the concentration at half of the fitted maximal effect); conditions: VDR-bla HEK293T viability, CellTiter-Glo luminescence, 16 h; series mostly up to 61 µM
In short: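 VDR-UAS-bla HEK 293T cells were plated and incubated 4 h at 37C, then dosed with compound plus 3 nM (final) 1-alpha,25-dihydroxyvitamin D3 for 16 h. After the 2 h beta-lactamase read, viability in the same wells was read as CellTiter-Glo luminescence after 30 min at room temperature.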

[3] = qHTS assay to identify small molecule agonists of the NFkB signaling pathway (AID 1159509; active means well fitted curve in the direction sought with a large enough effect in the signal ratio in the repeat runs, not every such curve was filed as active; the % refers to the signal ratio); conditions: NFkB-bla ME-180 cells, beta-lactamase FRET ratio, 5 h; series mostly up to 61 µM
In short: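 Readout: FRET fluorescence, 405 nm excitation, 460/530 nm emission; beta-lactamase expression disrupts FRET. Cells: ME-180 stably carrying NF-kB-driven bla reporter. Compound exposure 5 hr, 37 C, 5% CO2.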

[4] = qHTS assay to identify small molecule agonists of the endoplasmic reticulum stress response signaling pathway - cell viability counter screen (AID 1159517); conditions: ESRE-bla HeLa viability, CellTiter-Glo luminescence, 5 h; series mostly up to 61 µM;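 further: HeLa cells carrying an ER stress response element beta-lactamase reporter; nearly all actives have a fitted effect of over 50% in size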
In short: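 Steps: seed 1,500 ESRE-bla HeLa cells per well; incubate overnight at 37 C, 5% CO2; add compounds in DMSO for 5 hr; run FRET substrate 2 hr RT; add CellTiter-Glo, wait 30 min, read luminescence.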

[5] = qHTS assay to identify small molecule antagonists of the retinoid-related orphan receptor gamma (ROR-gamma) signaling pathway - cell viability counter screen (AID 1159520; active means well fitted curve in the direction sought with a large enough effect in the repeat runs; an effect the other way counts as inactive or inconclusive; further: nearly all actives have a fitted effect of over 50% in size; further: potency means the concentration at half of the fitted maximal effect); conditions: Tet-on RORgamma CHO cells viability, ATP luminescence, 16 h; series mostly up to 92.4 µM
In short: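 Tet-on ROR gamma CHO cells were given compounds for 2 hr, then doxycycline hyclate at 1 uM final, and incubated 16 hr at 37 C. Viability was measured as ATP content by CellTiter-Glo luminescence.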

[6] = qHTS assay to identify small molecule agonists of the NFkB signaling pathway - cell viability counter screen (AID 1159515); conditions: NFkB-bla ME-180 viability, CellTiter-Glo luminescence, 5 h; series mostly up to 61 µM; further: nearly all actives have a fitted effect of over 55% in size
In short: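 Cells are seeded (2,000 NFkB-bla ME-180 per well), rested overnight, and dosed with DMSO-dissolved compounds for 5 hr at 37 C. Viability is then read by CellTiter-Glo luminescence after 30 min at room temperature.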

[7] = qHTS assay to identify small molecule agonists of the endoplasmic reticulum stress response signaling pathway (AID 1159516; active means well fitted activation curve with a large enough effect in the signal ratio in the repeat runs, not every such curve was filed as active; the % refers to the signal ratio); conditions: ESRE-bla HeLa, ER stress beta-lactamase reporter, 5 h; series mostly up to 61 µM
In short: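 Cells are seeded at 1,500 per well and incubated overnight. Compounds in DMSO are added for 5 hr at 37 C, then beta-lactamase FRET substrate for 2 hr at room temperature, and fluorescence at 460 and 530 nm is measured.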

[8] = molecular target: Nuclear receptor ROR-gamma (Homo sapiens) (UniProt P51449); test: qHTS assay to identify small molecule antagonists of the retinoid-related orphan receptor gamma (ROR-gamma) signaling pathway (AID 1159521; active means well fitted curve in the direction sought with a large enough effect in the repeat runs; an effect the other way counts as inactive or inconclusive; further: nearly all actives have a fitted effect of over 50% in size; further: potency means the concentration at half of the fitted maximal effect;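 on activity change, negative = inhibition: CHO cells with doxycycline inducible ROR-gamma driving an RORE luciferase reporter; top concentration of the series differs between compounds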); conditions: Tet-on RORgamma CHO cells, RORE-luciferase, 16 h; series mostly up to 92.4 µM
In short: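 Tet-on ROR-gamma CHO cells with ROR response element-luciferase reporter; compounds added 2 hr before 1 uM doxycycline induction, then 16 hr at 37 C. Antagonism scored as decreased ONE-Glo luminescence.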

[9] = qHTS assay to identify small molecule agonists of the AP-1 signaling pathway - cell viability counter screen (AID 1159525); conditions: ME-180 AP-1-bla cells viability, ATP luminescence, 5 h; series mostly up to 76.8 µM; further: nearly all actives have a fitted effect of over 55% in size
In short: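 Same-well cytotoxicity counter screen of the Tox21 10K library in ME-180 cells. The readout is ATP-dependent luminescence after 5 h compound treatment. Data are normalised to DMSO and tetra n-octyl ammonium bromide controls.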

[10] = qHTS assay to identify small molecule agonists of the AP-1 signaling pathway (AID 1159526); conditions: ME-180 (cervical carcinoma) AP-1-bla reporter, beta-lactamase FRET ratio, 5 h; series mostly up to 76.8 µM

With `COc1ccc(OC(F)(F)F)cc1CN[C@H]1CCCN[C@H]1c1ccccc1` the Potency [1] was 54.9 µM (active), the Potency [2] was 49 µM (active) and the outcome [3] was “inactive”. The Potency [4] was “inactive” and the Potency [5] was “inactive”.

In the case of `Cn1c(=O)c2c(ncn2C)n(C)c1=O`, the Potency [1] is reported as “inactive”, the Potency [2] is reported as “inactive” and the Potency [6] is reported as “inactive”. For the same molecule, the Potency [7] was “inactive”, the Potency [4] was “inactive” and the Potency [5] was “inactive”. For the same molecule, the Potency [8] was “inactive”, the Potency [9] was “inactive” and the Potency [10] was “inactive”.

In the case of `CCCC[P+](CCCC)(CCCC)CCCC`, the Potency [1] is reported as “inactive”, the Potency [2] is reported as “inactive” and the Potency [6] is reported as “inactive”. For the same molecule, the Potency [7] was “inactive”, the Potency [4] was “inactive” and the Potency [5] was “inactive”. For the same molecule, the Potency [8] was “inactive”, the Potency [9] was “inactive” and the Potency [10] was “inactive”.

In the case of `Nc1ccc(O)c([N+](=O)[O-])c1`, the outcome [3] is reported as “inactive”, the Potency [5] is reported as “inactive” and the Potency [8] is reported as 8.63 µM (active). For the same molecule, the Potency [9] was “inactive”.

With `O=C(Nc1ncc([N+](=O)[O-])s1)c1cccs1` the outcome [3] was “inactive”, the Potency [5] was 13.3 µM (active) and the Potency [8] was “inactive”.

For `CCCCOC(=O)c1ccc(O)cc1`, the Potency [1] was “inactive”, the Potency [2] was “inactive” and the Potency [6] was “inactive”. For the same molecule, the Potency [7] was “inactive”, the Potency [4] was “inactive” and the Potency [5] was “inactive”. The Potency [8] was “inactive”, the Potency [9] was “inactive” and the Potency [10] was “inactive”.

With `O=CC(=O)c1ccccc1` the Potency [1] was “inactive”, the Potency [2] was “inactive” and the outcome [3] was “inactive”. The Potency [5] was “inactive” and the Potency [9] was “inactive”.

For `CCN(Cc1c(F)cccc1Cl)c1c([N+](=O)[O-])cc(C(F)(F)F)cc1[N+](=O)[O-]`, the Potency [1] was “inactive”, the outcome [3] was “inactive” and the Potency [5] was “inactive”. For the same molecule, the Potency [8] was “inactive”.

With `CC(C)C(=O)Nc1ccc([N+](=O)[O-])c(C(F)(F)F)c1` the Potency [1] was “inactive”, the Potency [2] was “inactive” and the Potency [6] was “inactive”. For the same molecule, the Potency [7] was “inactive”, the Potency [4] was “inactive” and the Potency [5] was “inactive”. For the same molecule, the Potency [8] was 28.1 µM (active) and 10.9 µM (active) and 33.5 µM (active), the Potency [9] was “inactive” and the Potency [10] was “inactive”.

With `Nc1ccc2c(c1)CN1C(=O)c3ccccc3C1=N2` the Potency [1] was “inactive”, the Potency [2] was “inactive” and the outcome [3] was “inactive”. For the same molecule, the Potency [4] was “inactive”, the activity change, negative = inhibition [8] was -8.87% [at 19 µM] and the activation [10] was -1.9% [at 15.8 µM].

With `Cc1c(C(=O)O)c(O)cc2c1C(=O)c1c(O)c([C@@H]3O[C@H](CO)[C@@H](O)[C@H](O)[C@H]3O)c(O)c(O)c1C2=O` the Potency [1] was “inactive”, the Potency [2] was “inactive” and the Potency [6] was “inactive”. For the same molecule, the Potency [7] was “inactive”, the Potency [4] was “inactive” and the Potency [5] was “inactive”. For the same molecule, the Potency [8] was “inactive”, the Potency [9] was “inactive” and the Potency [10] was “inactive”.

In the case of `CC1(C)O[C@@H]2C[C@H]3[C@@H]4CCC5=CC(=O)C=C[C@]5(C)[C@@]4(F)[C@@H](O)C[C@]3(C)[C@]2(C(=O)CO)O1`, the Potency [1] is reported as “inactive”, the Potency [2] is reported as “inactive” and the Potency [6] is reported as “inactive”. For the same molecule, the Potency [7] was “inactive”, the Potency [4] was “inactive” and the Potency [5] was “inactive”. The Potency [8] was “inactive”, the Potency [9] was “inactive” and the Potency [10] was “inactive”.
